This is an account of results in ChEMBL document CHEMBL2218924, “A broad activity screen in support of a chemogenomic map for kinase signalling research and drug discovery” (Biochem J, 2013).

Assay [1] addresses T1, Ephrin type-B receptor 1 (Homo sapiens) (UniProt P54762).
T1 sequence (whole entry): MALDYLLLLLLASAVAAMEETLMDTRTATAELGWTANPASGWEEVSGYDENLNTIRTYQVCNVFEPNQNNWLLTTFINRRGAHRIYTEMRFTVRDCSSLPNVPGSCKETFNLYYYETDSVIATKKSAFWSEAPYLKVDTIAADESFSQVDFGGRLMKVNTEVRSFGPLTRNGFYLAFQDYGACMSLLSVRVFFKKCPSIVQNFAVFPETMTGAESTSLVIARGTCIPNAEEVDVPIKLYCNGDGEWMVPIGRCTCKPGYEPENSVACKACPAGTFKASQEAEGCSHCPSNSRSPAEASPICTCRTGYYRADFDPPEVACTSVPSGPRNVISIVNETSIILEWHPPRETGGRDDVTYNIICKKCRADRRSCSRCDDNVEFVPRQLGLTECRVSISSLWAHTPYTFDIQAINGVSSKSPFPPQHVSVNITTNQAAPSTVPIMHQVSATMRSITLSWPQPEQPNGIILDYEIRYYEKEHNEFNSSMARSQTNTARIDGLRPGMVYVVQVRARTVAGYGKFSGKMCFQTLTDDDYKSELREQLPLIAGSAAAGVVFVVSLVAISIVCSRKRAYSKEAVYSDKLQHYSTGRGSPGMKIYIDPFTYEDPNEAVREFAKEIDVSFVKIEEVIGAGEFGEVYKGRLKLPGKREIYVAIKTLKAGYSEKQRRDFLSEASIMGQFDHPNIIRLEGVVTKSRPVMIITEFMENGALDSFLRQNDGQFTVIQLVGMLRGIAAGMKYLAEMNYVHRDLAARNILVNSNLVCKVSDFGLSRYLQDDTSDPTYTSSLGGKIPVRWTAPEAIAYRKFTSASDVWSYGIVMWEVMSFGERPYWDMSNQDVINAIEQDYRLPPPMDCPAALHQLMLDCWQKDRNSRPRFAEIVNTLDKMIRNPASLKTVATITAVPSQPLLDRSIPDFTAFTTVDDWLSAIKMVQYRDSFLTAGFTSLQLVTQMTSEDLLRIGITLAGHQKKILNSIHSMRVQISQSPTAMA
As to conditions: at 10 µM; call rule not given here.

The target in assay [2] is T2, Ephrin type-B receptor 2 (Homo sapiens) (UniProt P29323).
T2 sequence (whole entry): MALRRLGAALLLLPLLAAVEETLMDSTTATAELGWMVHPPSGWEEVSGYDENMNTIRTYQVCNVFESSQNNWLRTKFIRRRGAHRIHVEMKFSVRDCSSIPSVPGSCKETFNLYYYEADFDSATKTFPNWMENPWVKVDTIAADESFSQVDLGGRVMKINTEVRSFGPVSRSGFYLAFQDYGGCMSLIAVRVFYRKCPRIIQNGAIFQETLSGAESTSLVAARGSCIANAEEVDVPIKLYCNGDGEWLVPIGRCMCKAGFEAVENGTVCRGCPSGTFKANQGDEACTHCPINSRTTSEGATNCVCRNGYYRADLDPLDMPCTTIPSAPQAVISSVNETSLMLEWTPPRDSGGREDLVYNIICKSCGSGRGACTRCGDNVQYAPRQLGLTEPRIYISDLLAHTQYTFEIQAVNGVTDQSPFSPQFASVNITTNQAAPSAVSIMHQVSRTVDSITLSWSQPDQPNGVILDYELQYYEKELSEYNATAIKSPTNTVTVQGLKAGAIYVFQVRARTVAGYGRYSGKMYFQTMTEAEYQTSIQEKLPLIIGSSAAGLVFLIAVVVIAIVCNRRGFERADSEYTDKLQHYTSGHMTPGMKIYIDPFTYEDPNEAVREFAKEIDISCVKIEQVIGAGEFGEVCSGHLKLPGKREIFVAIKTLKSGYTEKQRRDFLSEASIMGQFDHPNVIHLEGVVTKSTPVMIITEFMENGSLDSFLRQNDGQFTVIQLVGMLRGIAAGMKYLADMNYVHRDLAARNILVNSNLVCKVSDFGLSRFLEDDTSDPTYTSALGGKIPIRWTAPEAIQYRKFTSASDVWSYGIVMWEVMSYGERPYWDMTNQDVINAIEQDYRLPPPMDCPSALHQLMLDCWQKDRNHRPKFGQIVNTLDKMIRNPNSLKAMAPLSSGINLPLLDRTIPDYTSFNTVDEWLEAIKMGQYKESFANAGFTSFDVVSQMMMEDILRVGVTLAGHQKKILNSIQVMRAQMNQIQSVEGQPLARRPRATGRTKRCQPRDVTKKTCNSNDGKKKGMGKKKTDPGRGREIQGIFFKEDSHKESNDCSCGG
As to conditions: at 1 µM.

For assay [3], the target named is T2, Ephrin type-B receptor 2 (Homo sapiens). The note with it: at 10 µM.
The target of assay [4] is T3, Ephrin type-B receptor 3 (Homo sapiens) (UniProt P54753).
T3 sequence (whole entry): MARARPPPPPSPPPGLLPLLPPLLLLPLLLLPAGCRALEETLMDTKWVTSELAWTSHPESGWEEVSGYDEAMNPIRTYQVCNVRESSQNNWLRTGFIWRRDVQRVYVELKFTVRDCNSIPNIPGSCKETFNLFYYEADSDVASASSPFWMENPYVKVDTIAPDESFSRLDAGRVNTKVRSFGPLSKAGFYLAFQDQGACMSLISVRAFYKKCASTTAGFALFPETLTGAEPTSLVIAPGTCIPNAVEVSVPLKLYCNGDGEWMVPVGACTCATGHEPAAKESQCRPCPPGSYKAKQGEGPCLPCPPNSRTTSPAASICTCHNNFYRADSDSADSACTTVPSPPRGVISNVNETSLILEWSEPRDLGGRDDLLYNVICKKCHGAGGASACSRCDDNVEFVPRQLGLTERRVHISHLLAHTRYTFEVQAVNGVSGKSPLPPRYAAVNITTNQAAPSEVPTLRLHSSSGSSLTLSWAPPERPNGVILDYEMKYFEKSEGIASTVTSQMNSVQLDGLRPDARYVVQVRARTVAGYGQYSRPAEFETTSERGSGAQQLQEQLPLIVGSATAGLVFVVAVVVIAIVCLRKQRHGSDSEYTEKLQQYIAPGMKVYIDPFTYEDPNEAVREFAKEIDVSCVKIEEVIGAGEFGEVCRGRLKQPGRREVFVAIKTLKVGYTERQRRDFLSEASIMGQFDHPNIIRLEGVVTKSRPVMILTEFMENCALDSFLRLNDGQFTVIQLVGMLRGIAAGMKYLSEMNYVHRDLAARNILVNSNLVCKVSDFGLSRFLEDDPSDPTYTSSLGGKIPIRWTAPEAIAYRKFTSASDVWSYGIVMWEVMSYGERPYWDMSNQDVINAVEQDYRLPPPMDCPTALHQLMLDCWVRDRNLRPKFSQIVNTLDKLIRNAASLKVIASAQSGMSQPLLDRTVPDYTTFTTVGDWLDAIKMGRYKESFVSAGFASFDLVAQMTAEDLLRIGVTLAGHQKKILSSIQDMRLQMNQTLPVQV
The note with it: at 1 µM.

For assay [5], the target named is T3, Ephrin type-B receptor 3 (Homo sapiens). As to conditions: at 10 µM.
For assay [6], the target named is T4, Ephrin type-B receptor 4 (Homo sapiens) (UniProt P54760).
T4 sequence (whole entry): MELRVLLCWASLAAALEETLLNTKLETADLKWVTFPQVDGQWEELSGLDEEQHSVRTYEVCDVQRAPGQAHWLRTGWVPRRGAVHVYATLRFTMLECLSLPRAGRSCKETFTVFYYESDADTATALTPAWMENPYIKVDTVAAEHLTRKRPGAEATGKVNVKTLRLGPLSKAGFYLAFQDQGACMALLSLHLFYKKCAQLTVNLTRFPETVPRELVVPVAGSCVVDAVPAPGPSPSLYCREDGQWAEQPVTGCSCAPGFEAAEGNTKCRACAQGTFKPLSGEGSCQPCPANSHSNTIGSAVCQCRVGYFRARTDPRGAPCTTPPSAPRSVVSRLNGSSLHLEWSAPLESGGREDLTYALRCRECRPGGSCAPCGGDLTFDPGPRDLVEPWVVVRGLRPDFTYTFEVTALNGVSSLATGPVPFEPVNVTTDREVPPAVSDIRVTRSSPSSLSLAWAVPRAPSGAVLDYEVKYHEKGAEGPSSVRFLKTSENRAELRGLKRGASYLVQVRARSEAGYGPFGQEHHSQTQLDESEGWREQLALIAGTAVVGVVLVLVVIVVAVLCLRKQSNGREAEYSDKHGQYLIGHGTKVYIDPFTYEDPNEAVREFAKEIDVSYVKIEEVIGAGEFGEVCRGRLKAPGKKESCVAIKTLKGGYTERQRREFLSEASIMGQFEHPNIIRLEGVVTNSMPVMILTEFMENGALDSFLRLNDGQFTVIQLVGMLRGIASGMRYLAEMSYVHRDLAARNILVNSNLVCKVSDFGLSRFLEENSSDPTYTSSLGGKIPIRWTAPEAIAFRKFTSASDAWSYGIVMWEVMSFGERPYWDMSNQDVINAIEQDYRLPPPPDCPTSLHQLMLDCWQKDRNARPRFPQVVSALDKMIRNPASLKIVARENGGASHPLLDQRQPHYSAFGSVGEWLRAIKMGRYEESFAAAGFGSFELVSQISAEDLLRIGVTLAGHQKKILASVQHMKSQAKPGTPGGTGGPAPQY
The note with it: at 1 µM.

Assay [7] concerns the target T4, Ephrin type-B receptor 4 (Homo sapiens). The note with it: at 10 µM.
For assay [8], the target named is Receptor tyrosine-protein kinase erbB-4 (Homo sapiens) (UniProt Q15303). As to conditions: at 1 µM.
Sequence of Receptor tyrosine-protein kinase erbB-4 (Homo sapiens) (Q15303 whole entry): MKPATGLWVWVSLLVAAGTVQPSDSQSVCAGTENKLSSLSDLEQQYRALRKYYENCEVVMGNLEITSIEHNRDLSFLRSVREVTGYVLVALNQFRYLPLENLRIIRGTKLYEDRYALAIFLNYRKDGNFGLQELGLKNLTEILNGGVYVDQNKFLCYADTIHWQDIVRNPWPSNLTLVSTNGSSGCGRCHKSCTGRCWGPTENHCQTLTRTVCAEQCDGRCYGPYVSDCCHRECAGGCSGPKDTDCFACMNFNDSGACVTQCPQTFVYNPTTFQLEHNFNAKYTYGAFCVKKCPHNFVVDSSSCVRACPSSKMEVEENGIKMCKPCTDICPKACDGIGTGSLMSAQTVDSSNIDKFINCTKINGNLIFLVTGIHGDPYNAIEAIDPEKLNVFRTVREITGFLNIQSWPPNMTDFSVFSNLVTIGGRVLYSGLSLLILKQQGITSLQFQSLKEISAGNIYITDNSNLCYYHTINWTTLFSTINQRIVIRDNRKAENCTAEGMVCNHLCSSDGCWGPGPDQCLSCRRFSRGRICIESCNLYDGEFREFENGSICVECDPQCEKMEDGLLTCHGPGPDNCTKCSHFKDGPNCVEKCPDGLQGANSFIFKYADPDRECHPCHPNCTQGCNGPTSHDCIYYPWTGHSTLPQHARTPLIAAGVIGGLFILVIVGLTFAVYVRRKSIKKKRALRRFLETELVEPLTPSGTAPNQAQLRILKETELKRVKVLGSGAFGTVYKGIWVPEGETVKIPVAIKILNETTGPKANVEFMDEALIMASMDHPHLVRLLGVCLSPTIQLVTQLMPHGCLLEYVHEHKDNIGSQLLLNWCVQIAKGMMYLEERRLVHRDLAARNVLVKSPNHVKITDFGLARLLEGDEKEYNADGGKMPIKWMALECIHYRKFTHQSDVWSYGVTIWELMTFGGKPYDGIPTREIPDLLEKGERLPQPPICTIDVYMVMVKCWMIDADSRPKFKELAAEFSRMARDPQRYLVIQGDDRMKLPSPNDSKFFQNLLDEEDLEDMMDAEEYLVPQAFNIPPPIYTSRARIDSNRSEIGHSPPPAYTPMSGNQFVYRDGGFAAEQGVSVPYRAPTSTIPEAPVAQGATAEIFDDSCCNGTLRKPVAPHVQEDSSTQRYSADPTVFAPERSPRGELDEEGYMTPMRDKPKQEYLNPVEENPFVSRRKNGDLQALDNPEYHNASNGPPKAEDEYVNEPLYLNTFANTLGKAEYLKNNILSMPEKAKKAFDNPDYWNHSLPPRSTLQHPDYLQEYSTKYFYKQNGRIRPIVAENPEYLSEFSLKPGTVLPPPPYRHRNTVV
Assay [9] shares this target. As to conditions: at 10 µM.
Assay [10] deals with Focal adhesion kinase 1 (Homo sapiens) (UniProt Q05397). As to conditions: at 1 µM.
Sequence of Focal adhesion kinase 1 (Homo sapiens) (Q05397 2-1052 limits assumed): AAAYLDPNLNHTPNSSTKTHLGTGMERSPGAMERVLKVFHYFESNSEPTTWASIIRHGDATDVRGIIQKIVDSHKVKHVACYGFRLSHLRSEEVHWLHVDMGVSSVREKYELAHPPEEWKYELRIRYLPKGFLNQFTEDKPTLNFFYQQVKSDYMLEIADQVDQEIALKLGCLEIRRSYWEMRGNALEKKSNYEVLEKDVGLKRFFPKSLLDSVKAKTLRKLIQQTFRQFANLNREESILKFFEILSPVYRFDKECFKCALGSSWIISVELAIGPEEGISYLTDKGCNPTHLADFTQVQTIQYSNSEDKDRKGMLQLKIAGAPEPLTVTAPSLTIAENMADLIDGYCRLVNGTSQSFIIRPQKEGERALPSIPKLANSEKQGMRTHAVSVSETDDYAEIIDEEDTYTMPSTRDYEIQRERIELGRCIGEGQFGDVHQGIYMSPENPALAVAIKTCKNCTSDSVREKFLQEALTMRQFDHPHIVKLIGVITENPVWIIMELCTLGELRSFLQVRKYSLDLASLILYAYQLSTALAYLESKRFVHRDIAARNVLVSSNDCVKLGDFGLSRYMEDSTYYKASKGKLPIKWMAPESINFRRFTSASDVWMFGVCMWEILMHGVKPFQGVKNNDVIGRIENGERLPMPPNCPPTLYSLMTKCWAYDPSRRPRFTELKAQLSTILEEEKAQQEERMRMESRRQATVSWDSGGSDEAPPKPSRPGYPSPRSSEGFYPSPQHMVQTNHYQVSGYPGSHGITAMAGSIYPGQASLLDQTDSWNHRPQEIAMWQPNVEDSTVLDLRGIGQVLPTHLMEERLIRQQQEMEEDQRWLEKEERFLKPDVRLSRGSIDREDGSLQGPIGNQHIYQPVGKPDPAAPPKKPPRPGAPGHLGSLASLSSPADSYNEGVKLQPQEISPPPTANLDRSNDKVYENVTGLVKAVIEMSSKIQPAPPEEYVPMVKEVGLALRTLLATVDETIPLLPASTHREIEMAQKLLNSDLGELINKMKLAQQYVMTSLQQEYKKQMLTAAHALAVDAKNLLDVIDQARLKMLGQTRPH

Consider `CC#CC(=O)Nc1cc2c(Nc3ccc(F)c(Cl)c3)ncnc2cn1`, for which the residual activity in [1] was 98%; in assay [2] it was 110%; in [3], 107%; in assay [4], 115% (inactive); in assay [5] it was 102%; in assay [6], 87%. The residual activity in assay [7] was 108%; in [8] it was 16%; in [9], 14%; in assay [10], 133%.

The residual activity is the signal under treatment as a percentage of the control signal.
